From the supplement of paper PMC11577813, “Eurasian spruce bark beetle detects lanierone using a highly expressed specialist odorant receptor, present in several functional sensillum types” (BMC Biology, 2024)
± gives the standard deviation of the averaged measurements.

Tested on: lanierone-responsive B-neuron OSN class (ItypOR36)
Test: net action potential response of lanierone B-neuron (blank-subtracted) (spikes/s (Hz)); higher = stronger excitation
Conditions: 10 µg on filter paper, neuron: B neuron (small spike amplitude)
Description: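 Single sensillum recordings from antennal olfactory sensilla of live adult Ips typographus. Each compound was 10 µg in paraffin oil, delivered as a 0.5 s puff. Net response = spikes in the first 0.5 s of response minus the 0.5 s pre-stimulus count, doubled to give Hz, with blank response subtracted. Values are for the small-spike lanierone-responsive B-neuron (putatively expressing ItypOR36), recorded in sensilla co-housing the A-neuron class; N = 1-4, averaged.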

[1] = co-localized A-neuron class: (4S)-cis-verbenol
[2] = co-localized A-neuron class: (5S,7S)-trans-conophthorin
[3] = co-localized A-neuron class: (+)-isopinocamphone
[4] = co-localized A-neuron class: (+)-trans-4-thujanol
[5] = co-localized A-neuron class: ipsdienol
[6] = co-localized A-neuron class: myrcene
[7] = co-localized A-neuron class: p-cymene

SMILES | net action potential response [1] | net action potential response [2] | net action potential response [3] | net action potential response [4] | net action potential response [5] | net action potential response [6] | net action potential response [7]
CC/C=C/CCO | 2 ± 4 | -5.33 ± 6.1 | -2 ± 5.3 | -0.5 ± 6.6 | 0 ± 4 | -2 | -0.667 ± 3.1
CC/C=C\CCO | 2.67 ± 6.4 | -4 ± 6 | -4 ± 2 | -4.5 ± 3.4 | -5.33 ± 5.8 | -6 | 0
CC1(C)C2CC=C(CO)C1C2 (racemic) [(±)-Myrtenol] | -0.667 ± 3.1 | 2.5 ± 6 | -1.33 ± 3.1 | 0 ± 2.3 | -2 ± 14 | -6 | 0 ± 2
C=Cc1ccc(OC)cc1 [4-Vinyl anisole] | 1.33 ± 9 | 3.33 ± 4.6 | 1.33 ± 9.2 | -2.5 ± 5.5 | 2.67 ± 6.4 | 0 | 0 ± 7.2
CC(=O)OC/C=C(\C)CCC=C(C)C [Geranyl acetate] | -2.67 ± 7.6 | -2 ± 9.2 | -0.667 ± 2.3 | -2 ± 4.3 | -2 ± 5.3 | 0 | -2 ± 5.7
CC(C)=CCC/C(C)=C/C=O [Citral (E/Z mix)] | -1.33 ± 4.6 | -3.33 ± 4.2 | 1.33 ± 4.2 | 2 ± 8.2 | -5.33 ± 7.6 | 0 | -0.667 ± 4.2
